Bioassay records from PubChem.
An excerpt weighted towards active compounds, which were near 21% of everything screened.
Shiga inhibitor: A qHTS for Small Molecule Inhibitors of Shiga Toxin; Vero cells, Shiga toxin protein synthesis inhibition reporter; inhibition, % at 38.7 µM; 9.2% of 290,000 active; AID 2315, 2010; in the data active = inhibition mostly above about 28%, no sharp cut-off; inactive = mostly below about 43%; note: 0% is about no effect
Pf growth 96h: Primary qHTS for delayed death inhibitors of the malarial parasite plastid, 96 hour incubation | Potency, µM (highest dose often 28.7 µM), inactives show top-dose activity change, negative = inhibition, hits mostly inhibitors | 6.9% of 320,000 active | P. falciparum luciferase reporter growth, 96 h | AID 504834, 2011; active = well fitted inhibition curve with a large enough effect; inconclusive = small, poorly fitted or top-dose-only effect, or another doubt; inactive = no such curve, though single readings can be large or run the other way; note: potency is the fitted concentration of half-maximal effect; % is set by controls: 0 for no effect and ±100 for the full control effect
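Two parasite generations (96 h, 37 C, 5% CO2) of compound exposure in infected erythrocytes (0.05% parasitemia, 2% hematocrit). Luciferase-reporter P. falciparum; decreased luminescence indicates inhibited growth, aimed at apicoplast-acting delayed death.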
CHX counter: Cycloheximide Counterscreen for Small Molecule Inhibitors of Shiga Toxin; cell reporter, cycloheximide protein synthesis inhibition counterscreen; max response, %; 12% of 300,000 active; AID 2314, 2010; in the data active = max response mostly above about 13%, no sharp cut-off; inactive = mostly below about 14%; note: read at 38.3 µM for the half of the compounds with a filed dose; 0% is about no effect
NS1 inh: qHTS Assay for Inhibitors of Influenza NS1 Protein Function. Potency, µM (highest dose often 46.1 µM), without a hit: at the top dose activity, positive = more growth. 0.4% of 270,000 active. AID 2326, 2010; note: potency is the fitted concentration of half-maximal effect; actives are rising curves; nearly all actives have a fitted effect of over 50% in size
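OD600 was taken as the measure of yeast growth restored by compound in an NS1-expressing S. cerevisiae strain. Cells had been washed out of glucose medium and diluted 1:100 into galactose -URA medium, pH 6.0.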
Pf growth 48h: Primary qHTS for delayed death inhibitors of the malarial parasite plastid, 48 hour incubation; P. falciparum luciferase growth in erythrocytes, 48 h; Potency, µM (titrated, usually from 28.7 µM), for inactives: at the highest dose activity change, negative = inhibition, usual class: inhibitors; 5.9% of 310,000 active; active = well fitted inhibition curve with a large enough effect; inconclusive = small, poorly fitted or top-dose-only effect, or another doubt; inactive = no such curve, though single readings can be large or run the other way; note: potency is the fitted concentration of half-maximal effect; % is set by controls: 0 for no effect and ±100 for the full control effect
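Luminescence readout; reporter = integrated firefly luciferase in P. falciparum. RBC culture at 2% hematocrit, 0.1% parasitemia final, 37 C/5% CO2; decreased signal taken as growth inhibition.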
SARS PLpro yeast: qHTS of Yeast-based Assay for SARS-CoV PLP; S. cerevisiae expressing SARS-CoV PLpro, growth rescue; Potency, µM (top dose mostly 32.9 µM), for inactives: at the top dose activity, positive = growth rescue, usual class: activators; 0.19% of 330,000 active; AID 485353, 2010; note: potency is the fitted concentration of half-maximal effect; 0% is about no effect; nearly all actives have a fitted effect of over 55% in size
* hit, by the source's call; i = inactive; ? = inconclusive; / = no result shown; [ ] = another dose, or the depositor's remark. Unless noted, calls come from the whole dose curve.

SMILES	Shiga inhibitor	Pf growth 96h	CHX counter	NS1 inh	Pf growth 48h	SARS PLpro yeast
CN1CCN(c2ncnc3c2cnn3-c2ccc(Cl)cc2)CC1	66*	167%	42*	0%	/	-10%
CS(=O)(=O)N(CCc1ccccc1)CC(=O)N1CCN(c2ccc(F)cc2)CC1	-7	?	-3	-2%	-15%	-22%
O=C(CCCc1ccccc1)NCc1cn2ccsc2n1	15	15%	17*	-6%	14%	0%
CC(Sc1nnc(-c2ccncc2)n1C)C(=O)NCC1CCCO1 (stereo unspecified)	/	19%	/	/	-9%	-3%
Cc1ccc(-n2ncc3c(SCC(N)=O)ncnc32)cc1C	52*	?	48*	15%	120%	3%
CC(=O)Nc1ccc(/C(C)=N/NC(=O)c2ccc(CN3CCOCC3)cc2)cc1	-6	9%	-1	/	?	-2%
c1ccc(Cn2c(-c3ccco3)nc3nc4ccccc4nc32)cc1	60	13%	28*	-31%	-34%	0%
CC(C)c1onc(C(=O)NC2CCCC2)c1[N+](=O)[O-]	-5	?	7	/	?	-3%
O=C(O)c1ccccc1CSc1ccccn1	-19	?	4	/	12%	-3%
Cc1ccc(N(CC(=O)Nc2ccccc2C(=O)NCc2ccco2)S(=O)(=O)c2ccccc2)cc1C	18	/	7	?	10µM*	7%
COc1ccc(C2=NOC(Cn3nc(C(=O)NCc4ccco4)cc3-c3ccccc3)C2)cc1 (stereo unspecified)	/	10µM*	/	/	13µM*	-23%
CN(C(=O)COC(=O)c1cc2ccccc2oc1=O)C1CCCCC1	/	/	/	/	/	0%
C[C@H](CO)N1C[C@H](C)[C@@H](CN(C)Cc2ccc(Cl)c(Cl)c2)Oc2c(NC(=O)Cc3ccccc3)cccc2C1=O	/	/	/	/	/	2%
C[n+]1cc(C(=O)N2CCCCC2)ccc1/C=C/c1c[nH]c2ccccc12	7	0.41µM*	9	9%	?	0%
COc1cc(C)c(NC(=O)c2cc(C3CC3)nc3c2cnn3C(C)C)cc1OC	/	?	/	/	?	-6%
Cc1ccc(Cn2nc3c4cc(F)ccc4n(Cc4ccc(F)cc4)cc-3c2=O)cc1	-1	1%	-5	7%	33%	0%
COc1ccc(NC(=O)c2ccc(Cc3ccc(C)cc3)o2)cc1	29	?	24*	-31%	-22%	-68%
CC(=O)c1cccc(Oc2cc(NN3CCCCC3)c([N+](=O)[O-])cc2[N+](=O)[O-])c1	-8	12µM*	1	-17%	-9%	12%
COc1ccc(C=O)cc1Cn1ccnc1C	-4	?	-4	-2%	0%	0%
CCOc1cc(NC(=O)c2cccs2)c(OCC)cc1NC(=O)CCC(=O)NCCN1CCOCC1	-3	?	-1	4%	11%	-1%
O=C(NCCc1nc2ccccc2n1CCOc1ccc(Cl)cc1)C1CCCCC1	12	/	11	/	/	/
Cc1ccc(C(=O)Nc2ccc3c(c2)OCCO3)c(C)c1	-9	-4%	-3	-4%	203%	-5%
COc1ccc(-c2oc3ccc(-c4ccc(OC)nc4)cc3c2C#CC2(O)CCCCC2)cc1	7	5.9µM*	0	17%	?	12%
Cc1ccc(S(=O)(=O)NCC(=O)OCc2ccccc2Br)cc1	-18	9.3µM*	-1	-61%	40%	-2%
COc1ccc(C2SCCN2C(=S)Nc2cccc(Cl)c2)cc1 (stereo unspecified)	12	2.1µM*	7	-23%	2.3µM*	8%
SMILES	Shiga inhibitor	Pf growth 96h	CHX counter	NS1 inh	Pf growth 48h	SARS PLpro yeast
COCCNC(=O)Cn1cnc2c(cnn2-c2ccc(OC)cc2)c1=O	-4	?	-8	1%	-9%[0.00184 µM]	-3%
C=C[C@@]1(C)CC[C@H]2C(=CC[C@@H]3[C@]2(C)CCC[C@@]3(C)C(=O)O)C1	-10	/	-4	/	/	/
O=C(O)CC(NC(=O)Cc1ccc([N+](=O)[O-])cc1)c1ccc2c(c1)OCO2 (stereo unspecified)	-4	7%	-3	/	33%	-1%
O=S(=O)(c1ccccc1)c1ncc(C(F)(F)F)cc1Cl	16	?	17	/	10µM*	-2%
CN(C)c1nc(-c2cn(CCC#N)c3ccccc23)cs1	2	?	-4	15%	?	-2%
NC(N)=N/N=C/c1ccc(OCc2ccccc2Cl)cc1	-29	0.13µM*	-15	-21%	0.15µM*	-22%
Cc1ccc(NC(=O)c2ccc(=O)n(CC(=O)Nc3ccccc3)n2)cc1	-3	-4%	-1	11%	3%	-1%
O=C(Cc1ccccc1)NCc1ccc2c(c1)OCO2	118*	10µM*	59*	3%	/	17%
CCCCCCCCCn1ccc(=N)cc1	7	?	-1	-68%	0.17µM*	1%
Cc1ccc(C)c(NC(=S)NC23CN4CN(CN(C4)C2)C3)c1	-11	-28%	-5	/	-7%	-4%
COc1ccc(C(=O)Nc2ccc(Br)cc2F)cc1S(=O)(=O)N1CCCC1	/	10µM*	/	/	?	-4%
C/C(=N/NC(=O)Nc1ccccc1)c1ccc(C)cc1	29*	17%	-3	-4%	7%	?
COc1ccc(C(=O)Nc2ccccc2N2CCOCC2)cc1S(=O)(=O)N1CCOCC1	/	1.9µM*	/	/	5.9µM*	-2%
Cc1cc(C)cc(N(CCC#N)C(=O)COC(=O)C2CCN(c3ccc(C(F)(F)F)cn3)CC2)c1	/	?	/	/	?	1%
CCOC(=O)/C(C#N)=C\c1ccc(OCC(=O)Nc2ccc(C)cc2C)c(OC)c1	-7	2.6µM*	3	4%	39%	2%
Cc1onc(-c2ccccc2Cl)c1C(=O)NC(C)c1ccccc1 (stereo unspecified)	-1	13µM*	-1	?	-21%	3%
COc1ccc(NC(=O)c2ccc3[nH]c(C)c(C)c3c2)c(OC)c1	51	-11%	14	0%	-16%	-3%
Brc1ccc(CSc2ncn[nH]2)cc1	-5	-7%	-2	-62%	/	-6%
O[C@@H]1[C@@H]2O[P@@](O)(=S)OC[C@H]2O[C@H]1n1cnc2cc(Cl)c(Cl)cc21	-5	/	-4	/	/	/
Cn1c(COc2ccccc2)nnc1SCC(=O)NC1CCCC1	-17	21%	-4	6%	3%	4%
Cc1cc2c(=O)n(C)c(SCC(=O)Nc3ccccc3C)nc2s1	/	9.3µM*	/	/	?	2%
